CtBP-E1A blk – blocks the CtBP interaction with E1A; AlphaScreen GST-E1A/His-CtBP binding, 1536-well; hits give low values; activity change, % (concentration not given with the values); 340,000 tested, 0.49% active; AID 651724; in the data active = activity change below about -65%; inconclusive = mostly about -30% to -63%; also: % is scaled to controls: 0 for no effect and ±100 for the full control effect
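GST-E1A and His-tagged CtBP (125 nM each as 5X stock) were preincubated with pin-transferred compound for 2 h at 37 °C in the dark, then glutathione donor and nickel acceptor beads were added for 1 h before AlphaScreen reading.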
MBNL1 CUG block – inhibitors of human MBNL1 binding to CUG repeat RNA; AID 2675; TR-FRET MBNL1-His/biotin-(CUG)12 binding, 665/545 ratio; Potency, µM (doses to about 57.5 µM), for inactives: at the highest dose activity change, negative = inhibition, actives largely listed as inhibitors; 280,000 tested, 0.036% active; active = well fitted inhibition curve with a large enough effect in the signal ratio, with a control signal flat, not every such curve was filed as active; inconclusive = small, poorly fitted or top-dose-only effect, or effect the other way, or a change in a side signal; inactive = no such curve, though single readings can be large or run the other way; the % refers to the signal ratio; also: potency is read from the fitted curve at half-maximal effect; % is scaled to controls: 0 for no effect and ±100 for the full control effect
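Compounds (final 92 nM to 58 uM) are added to His-tagged MBNL1 and biotin-(CUG)12, then terbium anti-His antibody and streptavidin-XL665 (5 nM final). After 60 min at room temperature, the 665/545 nm ratio is read.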
Gal4-VP16 FLuc – Gal4-VP16 reporter inhibition counter-screen; Drosophila S2 Gal4-VP16 UAS-luciferase, luminescence, 20 h; Potency, µM (highest dose often 53.6 µM), for the others: top-dose activity, negative = inhibition, hits mostly inhibitors; 310,000 tested, 3.5% active;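 also: Gal4-VP16 expression switched on by copper sulfate through the metallothionein promoter; potency is read from the fitted curve at half-maximal effect; % is scaled to controls: 0 for no effect and ±100 for the full control effect; nearly all actives have a fitted effect of over 50% in size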
Six1-Eya2 inh – inhibitors of human Six1/Eya2 interaction; AID 651725; 360,000 tested, 0.56% active; Q15475+O00167; activity change, % (test concentration not listed); AlphaScreen GST-Six1/His-Eya2 binding, biochemical; hits give low values; in the data active = activity change below about -65%; inconclusive = mostly about -30% to -63%; also: % is scaled to controls: 0 for no effect and ±100 for the full control effect
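Six1/Eya2 binding was read as AlphaScreen signal after compounds were pinned into GST-Six1 plus His-tagged Eya2 (5X stock 250/500 nM) in pH 8.0 Tris/NaCl/TCEP buffer, beads added, then incubated 1 h, 37 C, dark.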
RORgamma inh – blocks mouse ROR gamma transcriptional activity | Drosophila S2 Gal4-RORgamma UAS-luciferase reporter, 20 h | 310,000 tested, 5.4% active | Potency, µM (doses to about 53.6 µM), for the others: at the highest dose activity change, negative = inhibition, most hits filed as inhibitors | P51450; also: potency is read from the fitted curve at half-maximal effect; % is scaled to controls: 0 for no effect and ±100 for the full control effect; nearly all actives have a fitted effect of over 60% in size
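A Gal4/UAS one-hybrid system in insect cells: metallothionein-promoter Gal4–ROR gamma fusion plus Photinus luciferase reporter. Copper sulfate 700 uM final, 20 hr ambient incubation, luminescent detection after 10 min with reagent.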
CBFb-RUNX1 inh – blocks binding between human CBF-beta and RUNX1; Q01196+Q13951; AlphaScreen CBFb-His/RUNX1-biotin binding, biochemical; Potency, µM (top dose mostly 59.8 µM), for the others: top-dose activity, negative = inhibition, most hits filed as inhibitors; 230,000 tested, under 10 active; AID 1477; also: % of control where 0% means no effect
Target sequence (Q01196 whole entry, looked up): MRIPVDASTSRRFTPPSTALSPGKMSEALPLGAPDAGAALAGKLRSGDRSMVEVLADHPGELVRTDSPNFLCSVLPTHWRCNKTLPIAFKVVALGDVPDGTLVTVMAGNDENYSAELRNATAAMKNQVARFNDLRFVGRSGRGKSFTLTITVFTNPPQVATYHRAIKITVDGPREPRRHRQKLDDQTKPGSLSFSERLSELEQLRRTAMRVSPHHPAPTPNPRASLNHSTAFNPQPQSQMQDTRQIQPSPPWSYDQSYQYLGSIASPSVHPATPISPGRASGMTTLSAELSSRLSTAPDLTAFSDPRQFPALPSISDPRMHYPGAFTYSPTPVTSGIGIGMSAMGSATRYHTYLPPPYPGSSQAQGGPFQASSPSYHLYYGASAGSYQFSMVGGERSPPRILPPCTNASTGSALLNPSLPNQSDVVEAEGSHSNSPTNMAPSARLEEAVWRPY
Target sequence (Q13951 whole entry, looked up): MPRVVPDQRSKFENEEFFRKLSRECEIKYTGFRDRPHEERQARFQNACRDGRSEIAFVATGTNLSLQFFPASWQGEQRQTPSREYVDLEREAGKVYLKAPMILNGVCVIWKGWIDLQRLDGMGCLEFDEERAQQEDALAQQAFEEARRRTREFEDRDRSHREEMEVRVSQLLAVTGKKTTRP
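Inhibition was taken as any reduction in AlphaScreen signal from the CBF-beta–RUNX1 pair (His and biotin tags, 30 nM each), measured after compound (15 min) and bead (90 min) incubations at room temperature.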
Active calls of the source: *; ? = inconclusive; . = no result shown; [ ] = remark or other dose. Rows were chosen to be rich in hits. Some 5.5% of all compounds tested hit in one or more screens of this group. Unless noted, calls follow the shape of the dose curve; as a rule, active = well fitted curve in the direction sought with a large enough effect; inconclusive = small, poorly fitted or top-dose-only effect, or another doubt; inactive = no such curve, though single readings can be large; an effect the other way counts as inactive or inconclusive.

SMILES	CtBP-E1A blk	MBNL1 CUG block	Gal4-VP16 FLuc	Six1-Eya2 inh	RORgamma inh	CBFb-RUNX1 inh
Cc1cc(C)c2sc(NC(=O)c3ccc(N4C(=O)CCC4=O)cc3)nc2c1	9	24%	?	5	0.11µM*	-8%
O=C(COc1ccccc1)OC(C(=O)c1ccccc1)c1ccccc1 (stereo unspecified)	11	-6%	-8%	22	11µM*	26%
O=C(NC(=O)N1CCN(C(c2ccccc2)c2ccccc2)CC1)c1ccccc1	2	-9%	6%	-1	-29%	6%
CCC(=O)N1CCc2cc(S(=O)(=O)Nc3ccccc3C)ccc21	5	-1%	5%	-2	10%	.
CN(CC1CCCO1)S(=O)(=O)c1ccc(C(=O)Nc2nc(-c3ccccn3)cs2)cc1 (stereo unspecified)	-92*	6%	11µM*	?	7.9µM*	.
O=C(Nc1nnc(-c2ccncc2)o1)c1ccccc1	-17	-1%	5µM*	-16	3.2µM*	?
CN1C(=O)C2(NC(=O)c3ccccc3N2C)c2ccccc21 (stereo unspecified)	-1	-1%	3%	1	1%	9%
COc1ccc(OC)c(C(=O)N(C[C@H]2CC[C@@H]([C@@H]3CC[C@H](CO)O3)O2)C(C(=O)NC(C)(C)C)c2ccc(-c3ccccc3)cc2)c1 (stereo partly specified)	0	.	.	-1	.	.
O=C(CSc1ccc(-c2ccccn2)nn1)NC1CCCCC1	-72*	1%	9%	-90*	-22%	.
COc1nc(N/N=C/c2ccc(C)cc2)nc(N2CCCCC2)n1	-3	-16%	3%	3	-38%	-4%
O=C(Cc1ccc(NC(=O)C2CCN(C(=O)C3CCC3)CC2)cc1)Nc1cccc(C(=O)N2CCCCC2)c1	-11	.	.	5	.	.
Cc1ccccc1N=C1NC(=O)CS1	4	-7%	1%	-1	19%	1%
CCCn1c(NC(=O)c2ccc(F)cc2)nc2ccccc21	2	0%	2.5µM*	-1	0.32µM*	-8%
COCCNc1c2c(nc3c(-c4ccccc4)c(C)nn13)CCCC2	24	-2%	-2%	22	?	29%
Cc1cc(NC(=O)CSc2nnc(CNC(=O)c3c(F)cccc3F)o2)no1	-80*	-5%	-1%	?	-10%	.
CCC(NC(=O)Nc1ncccc1C)(C(F)(F)F)C(F)(F)F	0	14%	-3%	2	7%[10 µM]	0%
CC1(C)CC2(C)OC(=N)C1(C#N)C2(C#N)C#N (stereo unspecified)	-18	-3%	?	-4	7.9µM*	1%
Cn1cccc1CC(=O)NNC(=S)Nc1ccc(Cl)cc1Cl	10	-10%	?	-5	?	-17%
Cc1ccc2nc(Nc3nc(=O)c4ccccc4n3C)nc(C)c2c1	.	7%	1µM*	.	0.79µM*	2%
Nc1cc(-c2ccc(Br)cc2)[nH]n1	-12	-21%	?	-6	13%	13%
S=C(Nc1ccc(Br)cc1)N1CCN(c2ccccn2)CC1	-3	0%	?	-6	11µM*	.
O=C(Oc1c(Cl)cc(Cl)c2cccnc12)c1cccc([N+](=O)[O-])c1	-98*	22%	.	-88*	0.28µM*	?
Cc1ccsc1C(=O)OCC(=O)NCc1cccs1	4	.	.	0	.	.
O=C(/C=C/c1ccc(Cl)cc1Cl)c1nc2ccccc2[nH]1	-5	4%	1%	8	-45%	0%
Cc1ccccc1C(=O)N1CCC(n2nccc2NC(=O)C2CC2)CC1	7	-6%	3%	-2	8%	.
O=C(Nc1ccc2nc3n(c(=O)c2c1)CCCC3)c1cncc(Br)c1	-65*	.	.	?	.	.

Source: PubChem
